From PubChem BioAssay
G9a inh = qHTS Assay for Inhibitors of Histone Lysine Methyltransferase G9a; Histone-lysine N-methyltransferase EHMT2 (Homo sapiens), Q96KQ7; G9a H3K9 monomethylation, AlphaScreen, 2 h; Potency, µM (top dose mostly 102 µM), inactives show at the top dose activity, negative = inhibition, hits mostly inhibitors; hit rate 8.8% among 350,000; note: % is set by controls: 0 for no effect and ±100 for the full control effect; nearly all actives have a fitted effect of over 75% in size
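Compounds were preincubated with 20 nM G9a for 15 min, after which biotinylated H3K9 peptide (500 nM) and SAM (20 uM) started a 2 h room-temperature reaction. Monomethylated product was quantified by antibody-based AlphaScreen chemiluminescence.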
HP1b binding inh = HTS for Inhibitors of HP1-beta Chromodomain Interactions with Methylated Histone Tails; Chromobox protein homolog 1 (Homo sapiens), P83916; AlphaScreen HP1-beta / biotin-H3K9me3 peptide binding; Potency, µM (titrated, usually from 114 µM), without a hit: top-dose activity change, negative = inhibition, actives largely listed as inhibitors; hit rate 0.56% among 390,000; note: nearly all actives have a fitted effect of over 70% in size
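Compound inhibition of the preformed complex between 50 nM HP1-beta and 50 nM biotinylated H3K9me3 peptide was read by AlphaScreen. Buffer was PBS pH 7.4 with 0.01% Tween-20. Incubations ran 30 min at room temperature, with 10 ug/mL donor/acceptor beads.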
L3MBTL1 inh = qHTS Assay for the Inhibitors of L3MBTL1; AlphaScreen L3MBTL1–H3K9me1 peptide binding; hit rate 0.66% among 230,000; Potency, µM (series often up to 57.1 µM), without a hit: top-dose activity, negative = inhibition, actives largely listed as inhibitors; AID 485360, 2010; Lethal(3)malignant brain tumor-like protein 1 (Homo sapiens), Q9Y468; note: % is set by controls: 0 for no effect and ±100 for the full control effect; nearly all actives have a fitted effect of over 60% in size
Target sequence (Q9Y468 whole entry, looked up): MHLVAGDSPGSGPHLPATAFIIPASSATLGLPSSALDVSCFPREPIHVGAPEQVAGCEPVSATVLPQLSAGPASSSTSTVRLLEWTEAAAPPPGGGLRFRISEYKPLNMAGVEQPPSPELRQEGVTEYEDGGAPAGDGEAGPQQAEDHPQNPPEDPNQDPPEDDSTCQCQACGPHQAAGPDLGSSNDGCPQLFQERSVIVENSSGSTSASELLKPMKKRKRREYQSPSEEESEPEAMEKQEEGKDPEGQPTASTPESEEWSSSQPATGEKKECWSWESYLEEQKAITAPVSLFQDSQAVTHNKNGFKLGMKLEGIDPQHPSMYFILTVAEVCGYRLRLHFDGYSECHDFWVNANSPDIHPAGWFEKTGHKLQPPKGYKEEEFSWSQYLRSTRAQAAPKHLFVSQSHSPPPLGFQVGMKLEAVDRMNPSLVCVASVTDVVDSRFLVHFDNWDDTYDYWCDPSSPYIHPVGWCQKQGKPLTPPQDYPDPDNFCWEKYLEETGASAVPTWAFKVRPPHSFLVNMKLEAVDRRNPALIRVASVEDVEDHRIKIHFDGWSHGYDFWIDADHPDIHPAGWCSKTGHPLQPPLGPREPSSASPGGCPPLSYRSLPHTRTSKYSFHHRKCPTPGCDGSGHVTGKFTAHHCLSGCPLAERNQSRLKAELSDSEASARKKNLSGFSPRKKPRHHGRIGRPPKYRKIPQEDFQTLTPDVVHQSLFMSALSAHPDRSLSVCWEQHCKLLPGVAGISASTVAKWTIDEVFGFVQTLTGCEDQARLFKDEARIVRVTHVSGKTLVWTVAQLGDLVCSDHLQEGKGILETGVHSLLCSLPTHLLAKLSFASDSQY
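AlphaScreen proximity signal between nickel-chelate acceptor and streptavidin donor beads (final 10 ug/mL) reports binding of 50 nM L3MBTL1 to 75 nM biotin-H3 K9me1 peptide; complex incubated with compounds 30 min at room temperature; cefsulodin titration as control.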
Sfp PPTase inh = qHTS Assay for Inhibitors of Bacillus subtilis Sfp phosphopantetheinyl transferase (PPTase). 4'-phosphopantetheinyl transferase ffp (Bacillus subtilis), Q9F4F7. Potency, µM, for the others: largest response in the series, negative = inhibition, most hits filed as inhibitors. hit rate 3.5% among 310,000. Biochemical Sfp PPTase activity, qHTS;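 note: the enzyme is Sfp with the accession as filed and its product quenches rhodamine fluorescence; 0% = enzyme reaction without inhibitor and -100% = no enzyme wells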
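Fluorescence-quenching assay: 15 nM Sfp-PPTase preincubated 15 min at room temperature with compound, then 5 uM rhodamine-CoA and 12.5 uM BHQ-2-labelled YbbR peptide added. Fluorescence (ex 525/em 598 nm) read at start and after 30 min; difference gives rate.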
JMJD2A Tudor = qHTS Assay for Inhibitors of JMJD2A-Tudor Domain; Lysine-specific demethylase 4A (Homo sapiens), O75164; AlphaScreen JMJD2A-Tudor / H3K4me3 peptide binding; Potency, µM (top dose mostly 114 µM), without a hit: at the top dose activity change, negative = inhibition, actives largely listed as inhibitors; hit rate 4.4% among 390,000; AID 504339, 2011; note: % is set by controls: 0 for no effect and ±100 for the full control effect; nearly all actives have a fitted effect of over 50% in size
BAZ2B block = qHTS Assay for Inhibitors of BAZ2B; AlphaScreen BAZ2B-H3K14Ac peptide displacement; Potency, µM (top dose mostly 114 µM), for inactives: at the highest dose activity change, negative = inhibition, most hits filed as inhibitors; hit rate 4.4% among 360,000; note: % is set by controls: 0 for no effect and ±100 for the full control effect; nearly all actives have a fitted effect of over 60% in size
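Protein-peptide AlphaScreen: BAZ2B 50 nM, b-H3K14Ac 50 nM, 1x PBS pH 7.4 + 0.01% Tween-20. Preincubation 30 min RT; cpd 30 min RT (top 110 uM); beads 20 min RT, light-protected.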
* marks the source's active call; other numbers are inactive results; u = inconclusive; x = no result shown; [ ] = another dose, or the depositor's remark. The list is not random: actives were taken first. Their share in the collection is about 12%. Calls come from the whole dose curve; as a rule, active = well fitted curve in the direction sought with a large enough effect; inconclusive = small, poorly fitted or top-dose-only effect, or another doubt; inactive = no such curve, though single readings can be large; an effect the other way counts as inactive or inconclusive. Potency is the fitted concentration of half-maximal effect.

SMILES	G9a inh	HP1b binding inh	L3MBTL1 inh	Sfp PPTase inh	JMJD2A Tudor	BAZ2B block
Cc1ccc2nc(SCC(=O)O)nc(C)c2c1	-41%[2.33 µM]	24%	x	-6%	-13%	14%
O=C(Nc1cc(S(=O)(=O)Nc2ccc(Cl)cc2)ccc1N1CCCCC1)c1ccc(F)cc1	10µM*	u	-6%	14µM*	u	0%
CCOC(=O)C1=C(CC)OC(N)=C(C#N)C1c1cccs1 (configuration not stated)	50µM*	21%	x	-8%	-16%	-24%
CCc1c(C)nc(SCc2nc(-c3ccccc3C)no2)[nH]c1=O	26%[59 µM]	21%[57 µM]	x	x	-14%	1%
Cc1ccc(CNC(=O)CCCCn2c(=O)c3ccccc3n(Cc3c(C)cc(C)cc3C)c2=O)cc1	0%[59 µM]	7%	x	x	4%	4%
COCCn1c(C)cc(C(=O)COC(=O)c2cccc(O)c2)c1C	u	-6%	x	10%	-24%	u
Cc1cccc(NCc2ccccc2O)n1	u	38%	-3%	-5%	-7%	2%
CCc1nn(CC(=O)NCc2cccc(OC)c2OC)c(=O)c2cc3occc3n12	2%[59 µM]	28%	x	x	2%	5%
Cc1cc(=O)n2nc(N3CCC(C(=O)Nc4ccc(C(C)C)cc4)CC3)sc2n1	20%[59 µM]	34%	x	x	-12%	3%
CN(Cc1cccs1)c1ncnc2ccc(-c3ccc4cn(C)nc4c3)cc12	x	x	x	x	-25%	x
CCCCNc1nc(C)nc2c1nc(-c1ccccc1)n2CCCN1CCCCC1C (configuration not stated)	x	x	x	24%	x	x
O=S(=O)(NCC(c1ccco1)N1CCN(c2ccc(F)cc2)CC1)c1cc(F)ccc1F (configuration not stated)	34%[59 µM]	17%	x	x	u	8%
CCOC(=O)c1cc2sccc2n1CC(=O)Nc1ccc(OC)cc1OC	13µM*	16%	-9%	10%	-22%	-7%
Cc1ccc(C2C=C(c3ccccc3)Nc3nc(NS(C)(=O)=O)nn32)cc1 (configuration not stated)	20µM*	22%	x	x	-5%	0%
CC(Sc1cccc[n+]1[O-])C(=O)Nc1ccc([N+](=O)[O-])cc1Cl (configuration not stated)	50µM*	42%	57%	-3%	-2%	-17%
CCOC1=C/C(=C/c2c(N)n3oc(C)cc3nc2=O)C=CC1=O	-46%	x	x	0%	x	2%
Clc1ccc(C2Nc3cccc4cccc(c34)N2)cc1Cl	x	0%	-15%	-24%	-12%	u
O=C(COc1ccccc1)Nc1ccccc1C(=O)OCc1cc(=O)n2nc(C3CC3)sc2n1	19%[59 µM]	9%	x	x	-14%	-2%
CCn1c(-c2cc(-c3ccccc3)sc2N)n[nH]c1=S	1.1µM*	27%	-17%	-26%	-29%	-20%
CCOc1ccc(C2C(C(=O)/C=C/c3ccco3)=C(O)C(=O)N2CCN2CCOCC2)cc1OC (configuration not stated)	45µM*	19%	x	56µM*	u	x
CC(=O)c1ccc(-c2cccc(C3C4C=CCCC4(C)C(=O)N3Cc3ccccc3)c2)cc1 (configuration not stated)	x	23%	x	-29%	-31%	x
CC(C)CCCC(C)C1CCC2C3CC=C4CC(O)CCC4(C)C3CCC12C (configuration not stated)	x	x	x	1%	x	x
Cc1ccccc1N=Nc1c(O)[nH]c2ccccc12	x	-5%	x	x	u	x
CN(C)c1ccc(-c2nc(N(C)Cc3ccco3)c3ccccc3n2)cc1	x	x	x	25µM*	x	x
Cn1cnc2nc[nH]c2c1=S	x	12%	x	x	3.5µM*	x
SMILES	G9a inh	HP1b binding inh	L3MBTL1 inh	Sfp PPTase inh	JMJD2A Tudor	BAZ2B block
CCCCN1CC(c2nc3ccccc3n2CCCCOc2cccc(C)c2C)CC1=O (configuration not stated)	u	40%	x	x	-8%	0%
Cc1ccc2oc3c(c(=O)c2c1)C(c1cccc(O)c1)N(CCCN1CCOCC1)C3=O (configuration not stated)	-2%[59 µM]	4%	x	x	-10%	-2%
O=C(Nc1ccc(Cl)cc1)c1cccc(N2C(=O)C3C4CCC(C4)C3C2=O)c1 (configuration not stated)	-6%[59 µM]	4%	u	6%	-21%	-38%
CCOc1ccc(OCC)c(NC(=O)CN2CCN(CC)CC2)c1	20µM*	u	-8%	-3%	0.89µM*	u
COc1ccc(S(=O)(=O)CC(=O)c2cc3cc(Br)ccc3oc2=O)cc1	25µM*	-16%[57 µM]	x	-23%	u	45µM*
Cc1cc(C)c(S(=O)(=O)Nc2cccc(-c3cn4ccccc4n3)c2)c(C)c1	-36%[59 µM]	45%	x	x	5µM*	-28%
CC(=O)N(C)c1ccc(N=Nc2c(C)[nH]n(-c3ccccc3)c2=O)cc1	35µM*	u	-4%	-20%	u	u
CCOc1cc(C(=O)Nc2cccc(-c3nc4ccccc4o3)c2)cc(OCC)c1OCC	11%[59 µM]	44%	x	x	9%	1%
CC(C)C(C)NC(=O)COC(=O)c1cccc(C(=O)OCC(=O)NC(C)C(C)C)n1 (configuration not stated)	10µM*	29%	35%	2%	u	u
O=C(N/N=C\c1c(O)ccc2ccccc12)c1cncc(Br)c1	16%	68%	-3%	11%	56µM*	35µM*
COC1=C/C(=C/c2c(N)n3nc(-c4ccc(C)cc4)sc3nc2=O)C=CC1=O	u	7%	-15%	-6%	u	50µM*
O=CC(O)C(O)C(O)C(O)CO (configuration not stated)	4%[59 µM]	x	x	15%	x	x
Cc1ccc(C2C=C(c3ccccc3)Nc3nc(N4C(=O)CCC4=O)nn32)cc1 (configuration not stated)	u	13%	-5%[11.4 µM]	-19%	79µM*	50µM*
CCCCn1c(N)c(N(CCOC)C(=O)CSCc2ccc(Cl)c(Cl)c2)c(=O)[nH]c1=O	56µM*	6%	3%	x	-8%	1%
CS(=O)(=O)NCc1ccc(C(=O)O)cc1	23%	24%	x	9%	4%[11.4 µM]	-6%
O=C1/C(=C/c2ccc(O)cc2)SC(=S)N1CC1CCCO1 (configuration not stated)	u	-22%	-17%	-16%	u	u
